Test systems include T-47D breast; BT-549 breast; MDA-MB-435 melanoma; SW-620 colon; MCF7 breast; HCT-116 colon; HCC-2998 colon; KM12 colon.
Assay in all cases: NCI-60 one-dose screen, 48 h (100 = growth as untreated, 0 = no growth, -100 = all killed)
Holding throughout (details): 10 µM unless noted

Drawing on PubChem BioAssay (NCI), this text covers growth for 15 compounds.

Compounds without any hit were thinned out: in the full panel of roughly 83,000, 20% have a hit.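 Percent growth is the endpoint: 0 to 100 indicates growth inhibition (40 means 60% inhibition), 0 means no net growth, and negative values indicate cell death.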 A number with no mark means an inactive call. Activity calls are given as the source filed them. The calls were made as follows: active = growth percent below 10; inactive = the rest.

As to `CCN(CC)CCCC(C)NCCCNc1cccc2cccnc12` (stereo not given), the growth in the assay on T-47D breast is 89.5%; in the assay on BT-549 breast, 102%; in the assay on MDA-MB-435 melanoma, 106%; with SW-620 colon it was 96.5%; with MCF7 breast, 95.9%; in the assay on HCT-116 colon, 95.4%. Moreover, the growth in the assay on HCC-2998 colon was 82.5%; in the assay on KM12 colon it was 102%.

For `COc1ccc(-n2cc(-c3ccccc3)c3c(SCC(=O)N/N=C/c4ccc([N+](=O)[O-])cc4)ncnc32)cc1`, the growth is 98.7% in the assay with T-47D breast; 97.8% with BT-549 breast; 109% in the assay on MDA-MB-435 melanoma; 103% in the assay on SW-620 colon; 92.5% in the assay on MCF7 breast; 105% in the assay with HCT-116 colon. Also, the growth was 97.7% in the assay with HCC-2998 colon and 101% in the assay with KM12 colon.

In the case of `CN1CCN(c2ccc3nc(-c4ccc5nc(-c6ccc(OCCC(C)(C)C)cc6)[nH]c5c4)[nH]c3c2)CC1`, the growth was 73.4% with T-47D breast; 72.4% in the assay on BT-549 breast; -37.8% (active) with MDA-MB-435 melanoma; -82.6% (active) with SW-620 colon; -61.3% (active) with MCF7 breast; -95% (active) in the assay on HCT-116 colon. The values for the growth in the assay with HCC-2998 colon and in the assay with KM12 colon were -64.6% (active) and -60.6% (active), respectively.

On to `COc1ccc(/C=C/C(=O)c2c(O)c(C)c(O)c3c2OC2=CC(O)=C(C(C)=O)C(=O)[C@]23C)cc1`, for which the growth in the assay on T-47D breast is -17.1% (active); with BT-549 breast it was -19.9% (active); in the assay with MDA-MB-435 melanoma, -66.9% (active); in the assay with SW-620 colon, 6.73% (active); in the assay on MCF7 breast, -2.88% (active); in the assay on HCT-116 colon, -8.41% (active). The growth in the assay with HCC-2998 colon was -30.2% (active); with KM12 colon it was -4.07% (active).

For `C[C@]12C[C@@H](c3ccoc3)OC(=O)[C@@H]1CC[C@]1(C)[C@@H]2CC[C@@H](O)[C@]1(C)O`, the growth in the assay with T-47D breast is 82.6%; in the assay on BT-549 breast, 106%; in the assay with MDA-MB-435 melanoma it was 57.4%; in the assay on SW-620 colon, 63.2%; in the assay with MCF7 breast it was 108%; with HCT-116 colon, 90.5%. For the same compound, the growth in the assay on HCC-2998 colon is 95.8%; in the assay on KM12 colon, 102%.

On to `COc1cccc(-c2nc3sccn3c2-c2ccnc(NCCCNS(=O)(=O)c3ccccc3)c2)c1`, for which the growth in the assay on T-47D breast was -8.88% (active); in the assay with BT-549 breast, 2.07% (active); in the assay on MDA-MB-435 melanoma it was 38.5%; in the assay with SW-620 colon it was 59%; with MCF7 breast, 46.2%; in the assay on HCT-116 colon, 12.2%. Also, the growth was 67.4% in the assay with HCC-2998 colon and 29.2% with KM12 colon.

For `CN(CC(=O)N(Cc1ccc(C2CCCCC2)cc1)c1ccc(C(=O)NO)cc1)S(=O)(=O)c1c(F)c(F)c(F)c(F)c1F`, the growth with T-47D breast is 11.2%; in the assay with BT-549 breast it was 93%; in the assay on MDA-MB-435 melanoma it was 99.1%; in the assay on SW-620 colon it was 20.1%; in the assay on MCF7 breast it was 24.9%; in the assay on HCT-116 colon, 75.6%. In addition, the growth in the assay with HCC-2998 colon was 84.2%; with KM12 colon, 99.4%.

On to `Oc1ccccc1/C=N/Nc1ccc2ccccc2n1`, for which the growth with T-47D breast is 21.8%; in the assay with BT-549 breast, 66.8%; in the assay on MDA-MB-435 melanoma, 65.2%; in the assay with SW-620 colon, 34%; in the assay on MCF7 breast it was -18% (active); in the assay on HCT-116 colon, 22.3%. In addition, the growth with HCC-2998 colon was 68.6%; in the assay with KM12 colon it was 46.3%.

On to `O=C(O)c1ccccc1Nc1cccc(S(F)(F)(F)(F)F)c1`, for which the growth in the assay on T-47D breast is 85.8%; in the assay on BT-549 breast it was 106%; in the assay with MDA-MB-435 melanoma, 101%; in the assay on SW-620 colon it was 94%; with MCF7 breast it was 93.1%; with HCT-116 colon, 98.3%. The growth in the assay on HCC-2998 colon is 108%; in the assay on KM12 colon it was 100%.

As to `CN1CCCCC1CCN1c2ccccc2Sc2ccc(Br)cc21` (stereo not given), the growth is 77.9% in the assay on T-47D breast; 68.5% in the assay on BT-549 breast; 20.4% in the assay on MDA-MB-435 melanoma; 79.6% with SW-620 colon; 21% with MCF7 breast; 28.8% with HCT-116 colon. For the same compound, the growth is 51.3% in the assay on HCC-2998 colon and 60.7% with KM12 colon.

Consider `Cc1cc2cc3cc(C)c(N(C)C)cc3nc2cc1N(C)C`, for which the growth in the assay with T-47D breast is 7.76% (active); in the assay with BT-549 breast it was -11.6% (active); with MDA-MB-435 melanoma, 29.1%; in the assay with SW-620 colon it was 17.7%; in the assay with MCF7 breast, 13.5%; with HCT-116 colon, 13.7%. The growth with HCC-2998 colon is 23.7%; with KM12 colon it was 3.92% (active).

Take `Cc1ccccc1CCO`: the growth with T-47D breast was 96.9%; with BT-549 breast, 95.1%; in the assay with MDA-MB-435 melanoma, 108%; in the assay with SW-620 colon, 94.7%; in the assay on MCF7 breast, 91.1%; in the assay with HCT-116 colon, 93.6%. The figures for the growth in the assay on HCC-2998 colon and in the assay with KM12 colon were 92.6% and 109%, respectively.

Regarding `Cc1cc(=O)oc2cc(Oc3nc(-c4ccc(Cl)cc4)cn4c(-c5ccc(Cl)cc5)cnc34)ccc12`, the growth in the assay on T-47D breast was 104%; in the assay with BT-549 breast it was 89.4%; in the assay on MDA-MB-435 melanoma it was 75.5%; with SW-620 colon it was 66.7%; in the assay on MCF7 breast, 73.1%; in the assay with HCT-116 colon it was 92.1%. The values for the growth in the assay on HCC-2998 colon and in the assay on KM12 colon were 106% and 81.2%, respectively.

Consider `CCN(C(=O)CN1CCN(c2cc3c(cc2F)c(=O)c(C(=O)O)cn3CC)CC1)c1nc(-c2ccccc2)cs1`, for which the growth with T-47D breast is 11.9%; in the assay on BT-549 breast it was 3.3% (active); with MDA-MB-435 melanoma, -13.9% (active); in the assay on SW-620 colon, 13.9%; in the assay on MCF7 breast, 7.6% (active); in the assay on HCT-116 colon, 14%. Besides, the growth was 19.6% in the assay on HCC-2998 colon and 12.7% with KM12 colon.

In the case of `C=C1CC[C@@H]2[C@](C)(COC(C)=O)[C@H](OC(C)=O)CC[C@@]2(C)[C@@H]1CC(NCc1ccc(F)cc1)C1=CCOC1=O` (stereo not given in full), the growth is 26.6% with T-47D breast; 28.7% in the assay on BT-549 breast; 32.7% in the assay with MDA-MB-435 melanoma; 32% in the assay with SW-620 colon; 16.6% in the assay on MCF7 breast; 33.7% in the assay on HCT-116 colon. Moreover, the growth in the assay on HCC-2998 colon was 89.3%; in the assay with KM12 colon it was 46.5%.
